According to PubChem BioAssay (NCI):
Compounds without any hit were thinned out: in the full panel of roughly 83,000, 20% have a hit.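 Cell lines were cultured in 96-well plates, exposed to a single compound concentration, and assessed for percent growth 48 hours later.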 Unmarked numbers belong to inactive results. Active and inactive are the calls of the source. The calls were made as follows: active = growth percent below 10; inactive = the rest.

Key:
Experiment in all cases: NCI-60 one-dose screen, 48 h (100 = growth as untreated, 0 = no growth, -100 = all killed)
Settings in all cases: 10 µM unless noted
DU-145 prostate = tested on: DU-145 prostate
K-562 leukemia = tested on: K-562 leukemia
MALME-3M melanoma = tested on: MALME-3M melanoma
MDA-MB-231 breast = tested on: MDA-MB-231 breast
RXF 393 renal = tested on: RXF 393 renal
SF-268 CNS = tested on: SF-268 CNS
SF-295 CNS = tested on: SF-295 CNS
SF-539 CNS = tested on: SF-539 CNS
UACC-257 melanoma = tested on: UACC-257 melanoma
M14 melanoma = tested on: M14 melanoma
HCT-15 colon = tested on: HCT-15 colon
HT29 colon = tested on: HT29 colon
SNB-75 CNS = tested on: SNB-75 CNS
SNB-19 CNS = tested on: SNB-19 CNS
U251 CNS = tested on: U251 CNS
PC-3 prostate = tested on: PC-3 prostate
SK-MEL-5 melanoma = tested on: SK-MEL-5 melanoma
UACC-62 melanoma = tested on: UACC-62 melanoma
SK-MEL-28 melanoma = tested on: SK-MEL-28 melanoma
LOX IMVI melanoma = tested on: LOX IMVI melanoma

| SMILES | growth (DU-145 prostate) [%] | growth (K-562 leukemia) | growth (MALME-3M melanoma) | growth (MDA-MB-231 breast) | growth (RXF 393 renal) | growth (SF-268 CNS) [%] | growth (SF-295 CNS) | growth (SF-539 CNS) | growth (UACC-257 melanoma) | growth (M14 melanoma) | growth (HCT-15 colon) | growth (HT29 colon) | growth (SNB-75 CNS) | growth (SNB-19 CNS) [%] | growth (U251 CNS) | growth (PC-3 prostate) [%] | growth (SK-MEL-5 melanoma) | growth (UACC-62 melanoma) [%] | growth (SK-MEL-28 melanoma) | growth (LOX IMVI melanoma) |
| --- | --- | --- | --- | --- | --- | --- | --- | --- | --- | --- | --- | --- | --- | --- | --- | --- | --- | --- | --- | --- |
| C[C@@H](Oc1ccc(C(=O)NS(=O)(=O)C(C)(C)C)cc1C(F)(F)F)c1ccc(Oc2ccccc2)cn1 | 79.6 | 19.9% | 44.4% | 68.9% | -12.5% (active) | 54.3 | 22.2% | 29.8% | 51.5% | 22.8% | 23.8% | 34.6% | -9.43% (active) | 20 | 25.6% | 47.5 | 23.2% | 18 | 47.1% | – |
| CC(C)(C)c1cc(-n2c(-c3ccc(Cl)cc3)nc3cc(C(=O)Nc4ccc(Cl)cc4)ccc32)n[nH]1 | 79.8 | 41.2% | 75.4% | 79.8% | 65.7% | 69.7 | -2.36% (active) | 82.9% | 81.1% | 62.7% | 39.2% | 89.5% | 60.7% | 60.2 | 53.2% | 33.7 | 44.8% | 39 | 79.7% | – |
| O=C1C(=O)N(CCCCn2cc(-c3ccccc3)nn2)c2ccccc21 | 105 | 109% | 92.9% | 102% | 114% | 101 | 102% | 93.9% | 100% | 96.1% | 105% | 112% | 95% | 99.7 | 107% | 94.3 | 100% | 95.7 | 113% | – |
| NC1=NN(c2ccccc2)C(=O)/C1=C/c1ccc(Cl)cc1 | 107 | 102% | 92.4% | -99% (active) | 107% | 102 | 113% | 111% | 97.3% | 97.2% | 99.4% | 102% | 105% | 96.9 | 98.1% | 82.8 | 101% | 81.2 | 95% | – |
| CCN1CCN(c2nc(C)cc(N(CCCNc3ccnc4cc(Cl)ccc34)Cc3ccco3)n2)CC1 | 55.5 | 8.16% (active) | -6.8% (active) | 11.6% | 48.5% | 55.7 | 51% | -63.5% (active) | -2.43% (active) | -76% (active) | 17.9% | 11.4% | 66.8% | 73.1 | 42.2% | 53.9 | -37.8% (active) | – | -63.7% (active) | 9.87% (active) |
| C[Si](C)(C)Cc1ccccc1 | 125 | 126% | 115% | 115% | 132% | 122 | 103% | 107% | 112% | 104% | 110% | 114% | 87.8% | 116 | 114% | 105 | 108% | – | 128% | 102% |
| Cn1cc(-c2csc(-c3cn(CCNC(=O)OC(C)(C)C)c4ccc(F)cc34)n2)c2cccnc21 | 94.2 | 56.4% | 83.2% | 78.4% | 105% | 81.4 | 86.2% | 81.7% | 94.2% | 52.3% | 52.8% | 76.2% | 86.3% | 90.3 | 82.2% | 25.9 | 23.6% | – | 88.7% | 71.9% |
| Cn1cc(-c2csc(-c3cn(CCN)c4ccccc34)n2)c2cccnc21 | 75.6 | -44.3% (active) | 68.2% | 45.7% | 70.9% | 64.4 | 58.6% | 47.9% | 78.1% | 43.4% | 46.6% | 30.3% | 46.8% | 65.3 | -75% (active) | 46.7 | 23.7% | – | 73% | 45.3% |
| C=CC(=O)N[C@H](Cc1ccc(-c2cc(Cl)cc(Cl)c2)cc1)[C@H](O)[C@@H](O)C(=O)O | 102 | 85% | 90.1% | 98.9% | 101% | 102 | 82.8% | 99.6% | 74.4% | 86.3% | 96% | 81.5% | 87% | 99.5 | 80.2% | 63.9 | 91.6% | – | 106% | 95.6% |
| COc1ccc2c(c1)c(-c1nc(-c3c[nH]c4ncccc34)cs1)cn2CCNC(=O)OC(C)(C)C | 89.3 | 62.4% | 103% | 53.2% | 83.1% | 83.5 | 85.1% | 66.5% | 98.5% | 69.3% | 54.6% | 71.3% | 68.2% | 93 | 69.1% | 31.8 | 54.2% | – | 88.1% | 71.9% |
| OCC(CO)(CCl)CCl | 105 | 106% | 101% | 94.8% | 113% | 98 | 107% | 102% | 69.6% | 89.4% | 109% | 96.6% | 96.8% | 98.7 | 84.8% | 80.2 | 104% | – | 103% | 98.2% |
| CC(C)(C)c1nc(-c2ccc(O)c(O)c2)cs1 | 66.3 | 50% | 86.8% | 54.3% | 72% | 67.1 | 61.6% | 57.7% | 76.2% | 43.2% | 36.3% | 92.6% | 73.1% | 72.1 | 46.9% | 54 | 54.4% | – | 87.8% | 63.5% |
| COc1ccc(-c2nc3c(c(C)nn3-c3ccc(F)cc3)c(=O)[nH]2)cc1 | 85 | 97.1% | 75.3% | 75.2% | 82.8% | 78.9 | 68.1% | 87% | 101% | 82.7% | 83% | 58.6% | 11.1% | 75 | 44% | 78.1 | 79.1% | – | 96.8% | 75.2% |
| Cc1cc(N(CCCNc2ccnc3cc(Cl)ccc23)Cc2ccco2)nc(N2CCN(C)CC2)n1 | 55.6 | 12.9% | -49.6% (active) | 14.4% | 35.9% | 56.1 | 57.1% | -62.9% (active) | -63.2% (active) | -82.5% (active) | 16.9% | 12.4% | 68.7% | 58.2 | 28.6% | 51.5 | -42.6% (active) | – | -75.2% (active) | 0.725% (active) |
| COc1ccc2c(c1)c(-c1nc(-c3cn(C)c4ncccc34)cs1)cn2CCCN1CCCCC1 | 42.9 | -48.4% (active) | 81.1% | 44.2% | 65% | 76.6 | 91.6% | 43.9% | 96% | -85.2% (active) | -69.9% (active) | -16.5% (active) | 77.5% | 55.2 | -18.4% (active) | 51.1 | 28.6% | – | -77.5% (active) | 28.3% |
